Measurements: PubChem BioAssay AID1159580 (chemical genetic matrix, 2015)
“And” between values parts separate entries of the source, which are not always exact repeats. Identical values can stand only once. About 2,000 (36%) of roughly 5,500 compounds were called active. About 18% were inconclusive and are not listed. This is one part of the list. Unmarked numbers belong to inactive results. No stated cut-off is given here; in the data, active means normalized growth mostly below about 0.91 (no sharp cut-off); inconclusive means no clear call, values can overlap the other calls; inactive means mostly above about 0.92.

Test: chemical genetic growth profiling, strain panel (AID 1159580);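 further: tested at 20 µM; growth read once vehicle control cultures reached saturation at 30 °C; 1 = growth at the plate median or of vehicle wells; lower values mean less growth of the strain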
Details: S. cerevisiae deletion strains, growth OD

What does the source list for `CCOc1ccc(C(=O)c2ccc(O)c(O)c2O)cc1`?
normalized growth (locus YAL021C, strain ccr4, hits give low values): 0.754 (active); normalized growth (locus YAL026C, strain drs2, hits give low values): 0.844 (active); normalized growth (locus YAL030W, strain snc1, hits give low values): 0.936; normalized growth (locus YBL061C, strain skt5, hits give low values): 0.898 (active); normalized growth (locus YBR009C, strain hhf1, hits give low values): 0.926; normalized growth (locus YBR021W, strain FUR4, hits give low values): 0.926; normalized growth (locus YBR023C, strain chs3, hits give low values): 0.84 (active); normalized growth (locus YBR171W, strain sec66, hits give low values): 0.899; normalized growth (locus YBR229C, strain ROT2, hits give low values): 0.979; normalized growth (locus YBR231C, strain swc5, hits give low values): 0.829 (active); normalized growth (locus YBR279W, strain paf1, hits give low values): 0.927 (active); normalized growth (locus YCL011C, strain gbp2, hits give low values): 0.945; normalized growth (locus YCL016C, strain dcc1, hits give low values): 0.919; normalized growth (locus YCL029C, strain bik1, hits give low values): 0.857 (active); normalized growth (locus YCL061C, strain MRC1, hits give low values): 0.908 (active); normalized growth (locus YCL069W, strain vba3, hits give low values): 0.96; normalized growth (locus YCR088W, strain abp1, hits give low values): 0.949; normalized growth (locus YDL005C, strain med2, hits give low values): 0.973; normalized growth (locus YDL035C, strain GPR1, hits give low values): 0.899; normalized growth (locus YDL040C, strain nat1, hits give low values): 0.971; normalized growth (locus YDL074C, strain BRE1, hits give low values): 0.741 (active); normalized growth (locus YDL101C, strain DUN1, hits give low values): 0.849 (active); normalized growth (locus YDL134C, strain PPH21, hits give low values): 0.853 (active); normalized growth (locus YDL185W, strain tfp1, hits give low values): 0.845 (active); normalized growth (locus YDL192W, strain arf1, hits give low values): 0.868 (active); normalized growth (locus YDR001C, strain nth1, hits give low values): 0.963; normalized growth (locus YDR069C, strain doa4, hits give low values): 0.703 (active); normalized growth (locus YDR101C, strain arx1, hits give low values): 0.911 (active); normalized growth (locus YDR137W, strain rgp1, hits give low values): 0.701 (active); normalized growth (locus YDR159W, strain sac3, hits give low values): 0.924; normalized growth (locus YDR162C, strain NBP2, hits give low values): 0.823 (active); normalized growth (locus YDR195W, strain ref2): 1.04; normalized growth (locus YDR297W, strain sur2, hits give low values): 0.928; normalized growth (locus YDR318W, strain mcm21, hits give low values): 0.907 (active); normalized growth (locus YDR334W, strain swr1, hits give low values): 0.877 (active); normalized growth (locus YDR335W, strain msn5, hits give low values): 0.858 (active); normalized growth (locus YDR388W, hits give low values): 0.955; normalized growth (locus YDR392W, strain spt3, hits give low values): 0.87; normalized growth (locus YDR502C, strain sam2, hits give low values): 0.861 (active); normalized growth (locus YEL003W, strain gim4, hits give low values): 0.893 (active); normalized growth (locus YEL037C, strain rad23, hits give low values): 0.928; normalized growth (locus YEL061C, strain CIN8 (second series), hits give low values): 0.958; normalized growth (locus YEL061C, strain CIN8, hits give low values): 0.901 (active); normalized growth (locus YER015W, strain faa2, hits give low values): 0.883 (active); normalized growth (locus YER016W, strain bim1, hits give low values): 0.924; normalized growth (locus YER110C, hits give low values): 0.989; normalized growth (locus YER111C, strain swi4, hits give low values): 0.72 (active); normalized growth (locus YER155C, strain BEM2 (second series), hits give low values): 0.902; normalized growth (locus YER155C, strain BEM2, hits give low values): 0.991; normalized growth (locus YER167W, strain BCK2, hits give low values): 0.953; normalized growth (locus YFR010W, strain ubp6, hits give low values): 0.854 (active); normalized growth (locus YGL078C, strain dbp3, hits give low values): 0.965; normalized growth (locus YGL086W, strain mad1, hits give low values): 0.86 (active); normalized growth (locus YGL167C, strain pmr1, hits give low values): 0.917; normalized growth (locus YGL173C, strain kem1, hits give low values): 0.853 (active); normalized growth (locus YGL227W, strain vid30, hits give low values): 0.982; normalized growth (locus YGL240W, strain doc1, hits give low values): 0.955; normalized growth (locus YGL248W, strain PDE1, hits give low values): 0.837 (active); normalized growth (locus YGL253W, strain hxk2, hits give low values): 0.928; normalized growth (locus YGR078C, strain PAC10, hits give low values): 0.821 (active); normalized growth (locus YGR135W, strain pre9, hits give low values): 0.85 (active); normalized growth (locus YGR252W, strain gcn5, hits give low values): 0.861; normalized growth (locus YHR013C, strain ard1, hits give low values): 0.852; normalized growth (locus YHR027C, strain rpn1, hits give low values): 0.869 (active); normalized growth (locus YHR030C, strain SLT2, hits give low values): 0.824 (active); normalized growth (locus YHR079C, strain IRE1 (second series), hits give low values): 0.902 (active); normalized growth (locus YHR079C, strain IRE1, hits give low values): 0.898; normalized growth (locus YHR094C, strain hxt1, hits give low values): 0.993; normalized growth (locus YHR129C, strain ARP1, hits give low values): 0.826 (active); normalized growth (locus YHR142W, strain chs7, hits give low values): 0.786 (active); normalized growth (locus YHR200W, strain rpn10, hits give low values): 0.886 (active); normalized growth (locus YIL066C, strain RNR3, hits give low values): 0.88; normalized growth (locus YIL073C, strain SPO22, hits give low values): 0.848; normalized growth (locus YIL125W, strain kgd1, hits give low values): 0.951; normalized growth (locus YIR030C, strain dcg1, hits give low values): 0.976; normalized growth (locus YJL092W, strain hpr5, hits give low values): 0.955; normalized growth (locus YJL095W, strain BCK1 (second series), hits give low values): 0.908 (active); normalized growth (locus YJL095W, strain BCK1, hits give low values): 0.784 (active) and 0.833 (active); normalized growth (locus YJL115W, strain asf1, hits give low values): 0.966; normalized growth (locus YJL129C, strain trk1, hits give low values): 0.944; normalized growth (locus YJL134W, strain LCB3, hits give low values): 0.968; normalized growth (locus YJL154C, strain vps35, hits give low values): 0.953; normalized growth (locus YJL164C, strain tpk1, hits give low values): 0.877 (active); normalized growth (locus YJL166W, strain qcr8, hits give low values): 0.933; normalized growth (locus YJL168C, strain set2, hits give low values): 0.963; normalized growth (locus YJL187C, strain SWE1 (second series), hits give low values): 0.632 (active); normalized growth (locus YJL187C, strain SWE1, hits give low values): 0.915 (active); normalized growth (locus YJR066W, strain TOR1, hits give low values): 0.812 (active); normalized growth (locus YJR075W, strain HOC1, hits give low values): 0.928; normalized growth (locus YKL009W, strain mrt4, hits give low values): 0.983; normalized growth (locus YKL068W, hits give low values): 0.97; normalized growth (locus YKL085W, strain MDH1 (second series), hits give low values): 0.967; normalized growth (locus YKL085W, strain MDH1, hits give low values): 0.967; normalized growth (locus YKL160W, strain elf1, hits give low values): 0.9 (active); normalized growth (locus YKR001C, strain vps1, hits give low values): 0.916; normalized growth (locus YKR026C, strain gcn3, hits give low values): 0.941; normalized growth (locus YKR091W, strain srl3, hits give low values): 0.965; normalized growth (locus YLL001W, strain dnm1, hits give low values): 0.932; normalized growth (locus YLL026W, hits give low values): 0.952; normalized growth (locus YLL041C, strain sdh2, hits give low values): 0.937; normalized growth (locus YLR027C, strain aat2, hits give low values): 0.947; normalized growth (locus YLR039C, strain RIC1, hits give low values): 0.777; normalized growth (locus YLR058C, strain SHM2, hits give low values): 0.631 (active); normalized growth (locus YLR102C, strain apc9, hits give low values): 0.995; normalized growth (locus YLR113W, strain HOG1, hits give low values): 0.903; normalized growth (locus YLR221C, strain rsa3, hits give low values): 0.887 (active); normalized growth (locus YLR258W, strain gsy2, hits give low values): 0.934; normalized growth (locus YLR262C, strain YPT6 (second series), hits give low values): 0.803 (active); normalized growth (locus YLR262C, strain YPT6, hits give low values): 0.896; normalized growth (locus YLR268W, strain sec22, hits give low values): 0.84 (active); normalized growth (locus YLR320W, strain mms22, hits give low values): 0.88; normalized growth (locus YLR330W, strain CHS5, hits give low values): 0.884 (active); normalized growth (locus YLR342W, strain FKS1, hits give low values): 0.891 (active); normalized growth (locus YLR357W, strain rsc2, hits give low values): 0.691 (active); normalized growth (locus YLR370C, strain arc18, hits give low values): 0.95; normalized growth (locus YLR371W, strain rom2, hits give low values): 0.776 (active); normalized growth (locus YLR384C, strain iki3, hits give low values): 0.936; normalized growth (locus YLR418C, strain cdc73, hits give low values): 0.715 (active); normalized growth (locus YML016C, strain PPZ1, hits give low values): 0.83 (active); normalized growth (locus YML032C, strain rad52, hits give low values): 0.994; normalized growth (locus YML120C, strain ndi1, hits give low values): 0.928; normalized growth (locus YML124C, strain tub3, hits give low values): 0.967; normalized growth (locus YMR058W, strain fet3, hits give low values): 0.384 (active); normalized growth (locus YMR078C, strain ctf18, hits give low values): 0.965; normalized growth (locus YMR125W, strain sto1, hits give low values): 0.958; normalized growth (locus YMR129W, hits give low values): 0.963; normalized growth (locus YMR205C, strain PFK2, hits give low values): 0.825 (active); normalized growth (locus YMR223W, strain ubp8, hits give low values): 0.874 (active); normalized growth (locus YMR231W, strain pep5, hits give low values): 0.9 (active); normalized growth (locus YMR263W, strain SAP30, hits give low values): 0.884 (active); normalized growth (locus YMR307W, strain GAS1, hits give low values): 0.787; normalized growth (locus YNL067W, strain RPL9B, hits give low values): 0.869; normalized growth (locus YNL071W, strain lat1, hits give low values): 0.963; normalized growth (locus YNL153C, strain GIM3, hits give low values): 0.853 (active); normalized growth (locus YNL183C, strain NPR1, hits give low values): 0.852; normalized growth (locus YNL209W, strain ssb2, hits give low values): 0.76 (active); normalized growth (locus YNL233W, strain BNI4, hits give low values): 0.866 (active); normalized growth (locus YNL248C, strain rpa49, hits give low values): 0.98; normalized growth (locus YNL250W, strain rad50, hits give low values): 0.981; normalized growth (locus YNL271C, strain bni1, hits give low values): 0.911 (active); normalized growth (locus YNL298W, strain CLA4, hits give low values): 0.941; normalized growth (locus YNL307C, strain MCK1, hits give low values): 0.951; normalized growth (locus YNL322C, strain KRE1 (second series), hits give low values): 0.943; normalized growth (locus YNL322C, strain KRE1, hits give low values): 0.821 (active); normalized growth (locus YNR049C, strain mso1, hits give low values): 0.954; normalized growth (locus YNR052C, strain pop2, hits give low values): 0.792 (active); normalized growth (locus YOL006C, strain TOP1, hits give low values): 0.656; normalized growth (locus YOL012C, strain htz1): 0.425; normalized growth (locus YOL147C, strain pex11, hits give low values): 0.84 (active); normalized growth (locus YOR001W, strain rrp6, hits give low values): 0.867 (active); normalized growth (locus YOR061W, strain CKA2, hits give low values): 0.852 (active); normalized growth (locus YOR069W, strain VPS5, hits give low values): 0.88 (active); normalized growth (locus YOR070C, strain gyp1, hits give low values): 0.941; normalized growth (locus YOR080W, strain dia2, hits give low values): 0.954; normalized growth (locus YOR083W, strain WHI5, hits give low values): 0.887 (active); normalized growth (locus YOR106W, strain vam3, hits give low values): 0.711 (active); normalized growth (locus YOR136W, strain idh2, hits give low values): 0.962; normalized growth (locus YOR144C, strain elg1, hits give low values): 0.867 (active); normalized growth (locus YOR184W, strain ser1, hits give low values): 0.882; normalized growth (locus YOR231W, strain MKK1, hits give low values): 0.931; normalized growth (locus YOR265W, strain rbl2, hits give low values): 0.913 (active); normalized growth (locus YOR270C, strain vph1, hits give low values): 0.81; normalized growth (locus YOR290C, strain snf2, hits give low values): 0.67 (active); normalized growth (locus YOR316C, strain cot1, hits give low values): 0.983; normalized growth (locus YPL051W, strain arl3, hits give low values): 0.807 (active); normalized growth (locus YPL055C, strain LGE1, hits give low values): 0.841; normalized growth (locus YPL078C, strain atp4, hits give low values): 0.885 (active); normalized growth (locus YPL106C, strain sse1, hits give low values): 0.839 (active); normalized growth (locus YPL240C, strain hsp82, hits give low values): 0.949; normalized growth (locus YPL241C, strain CIN2, hits give low values): 0.969; normalized growth (locus YPL256C, strain CLN2, hits give low values): 0.984; normalized growth (locus YPR119W, strain clb2, hits give low values): 0.991; normalized growth (locus YPR141C, strain kar3, hits give low values): 0.964; normalized growth (locus YPR163C, strain tif3, hits give low values): 0.901 (active); normalized growth (locus YPR167C, strain met16, hits give low values): 0.897 (active); normalized growth (strain wtn01, hits give low values): 0.864 (active)
